Measurements taken from PubChem BioAssay AID652104 (National Center for Advancing Translational Sciences (NCATS), 2013).
Several values for one entry are separate records, joined by “and”; a condition that tells them apart may be missing. Equal values may be shown once. Hit rate of the full screen: of about 410,000 compounds, about 7,200 (1.8%) were called active. Roughly 7% stayed inconclusive and do not appear here. For the sample, actives were picked, then their nearest neighbours and some compounds at random. A number with no mark means an inactive call. Calls follow the shape of the dose curve; as a rule, active = well fitted activation curve with a large enough effect; inconclusive = small, poorly fitted or top-dose-only effect, or another doubt; inactive = no such curve, though single readings can be large or run the other way.

Assay: qHTS of TDP-43 Inhibitors; also: nearly all actives have a fitted effect of over 50% in size; as to growth rescue (activation): % of control where 0% means no effect
Conditions: TDP-43 expressing yeast growth rescue, BacTiter-Glo, 24 h; series mostly up to 46.1 µM; growth rescue (activation): at the top concentration
Summary of the method: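 Growth rescue of TDP-43-toxic yeast measured as ATP luminescence (BacTiter-Glo). Cells grown to mid-log in raffinose, induced in galactose at OD600=0.02, exposed to compound 24 hr at 30 deg C.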
Potency is read from the fitted curve at half-maximal effect.

Compound | growth rescue (activation) | Potency
CCOC(=O)C1CCN(c2ncnc3c2c(-c2ccccc2)cn3-c2cccc(C)c2)CC1 | 14.6% | 
O=C(Cn1cc(SCc2ccccc2)c2ccccc21)N1CCCCC1 | 0% | 
O=C1NC(c2cc3c(cc2Cl)OCO3)Oc2ccccc21 (configuration not stated) |  | 22.4 µM (active)
COc1ccc(-c2nc(Cn3c(=O)cc(C)c4c(C)nn(-c5ccccc5)c43)c(C)o2)cc1OC | -1.69% | 
COc1ccc(SCc2cc(=O)c3ccc(C)c(C)c3[nH]2)cc1 | 16% | 
CCOc1ccc(C(=O)N2CCN(CCc3ccccn3)CC2)cc1 | 19.5% | 
COC(=O)c1ccc(Sc2ccc(F)cc2)c(N)c1 | 3.11% | 
Cc1oc2cc([N+](=O)[O-])c(O)c([N+](=O)[O-])c2c1C(=O)c1ccc(Br)cc1 | -43.2% [at 9.22 µM] | 
COc1cccc(C(=O)Nc2c3c(nn2-c2cccc(C)c2C)CS(=O)(=O)C3)c1OC | -20.6% | 
Cc1ccc2cccc(NC(=O)C(C)Oc3ccc(C)c(C)c3)c2n1 (configuration not stated) | 20% | 
Brc1ccc(C2=CC(c3ccco3)n3ncnc3N2)cc1 (configuration not stated) |  | 12.6 µM (active)
Cc1ccc(Nc2c(-c3ccc(C)cc3)nc3cnccn23)cc1 |  | 22.4 µM (active)
Cc1cc(NC(=O)c2cc(-c3cccs3)on2)nn1Cc1ccc(Cl)cc1 | -13.4% | 
CCCCCn1c(=O)[nH]c2cc(C(=O)NCCN(C)CCCC)ccc2c1=O | 20.9% | 
O=C(COc1ccc(Cl)cc1)NCCSc1ccccc1 |  | 17.8 µM (active)
Cc1ccc(CNC(=O)CCC(=O)N2CC(C)Sc3ccccc32)cc1 (configuration not stated) | 21.1% | 
CCOc1ccc(N2CC(C)Cn3c2nc2c3c(=O)n(Cc3c(F)cccc3Cl)c(=O)n2C)cc1 (configuration not stated) | 15.8% | 
CCC(=O)c1ccc(N2CCN(C(=O)c3cc([N+](=O)[O-])ccc3F)CC2)c(F)c1 |  | 12.6 µM (active)
Cc1ccc(-c2nc(CS(=O)(=O)CC(=O)NCc3ccccc3Cl)c(C)o2)cc1 | 14.5% | 

Compound | growth rescue (activation) | Potency
COc1ccccc1-c1n[nH]c2c1[C@H](C)CC[C@H]2C(C)C |  | 25.1 µM (active)
CCC1CCCCN1C(=O)Cn1c(=O)n(CCCCCC(=O)NCc2ccccc2)c(=O)c2sccc21 (configuration not stated) | 3.01% | 
COc1cc(NS(=O)(=O)c2ccc3ccccc3c2)c2ncccc2c1 |  | 12.6 µM (active)
CC1(c2nnc(-c3ccncc3)o2)CC(c2cccnc2)=NO1 (configuration not stated) | 6.56% | 
Cc1ccc(-c2nc(Cn3c(=O)cc(-c4ccccc4)c4c(C)nn(C)c43)c(C)o2)cc1 | 11.8% | 
O=C(CO/N=C/c1ccccc1OC(F)F)NC1CCCC1 | 26.6% [at 9.22 µM] | 
Cc1oc(C(N)=O)cc1COc1ccc(C(N)=O)cc1 | 6.24% | 
O=C(COc1ccccc1F)NNC(=O)c1cc(Br)ccc1Cl | 26.6% | 
COc1ccccc1NC(=O)C1=C(C)Nc2nc(SCC(=O)c3ccc(C)cc3)nn2C1c1ccccc1C (configuration not stated) | 10.6% | 
COc1ccc(OC)c(CNC(=O)c2c3c(nc4ccccc24)C(=O)N(C2CCCCC2)C3)c1 | 2.95% | 
COc1ccc(-n2cnc3cc(C(=O)NC4CCCC4)ccc32)cc1 |  | 28.2 µM (active) and 17.8 µM (active)
CN1CCN(Cc2c(C(=O)N3CCc4ccccc4C3)nc3ccc(Cl)cn23)CC1 | 5.77% | 
Cc1nn2c(=O)cc(COC(=O)c3ccccc3NC(=O)COc3ccccc3C)nc2s1 | 19.1% | 
COc1ccc(S(=O)(=O)c2c(Nc3ccc(C)cc3)sc(C(=O)c3ccc(C)cc3)c2N)cc1 | 12.2% | 
CCCN(CCC)CCCNC(=O)Cn1cc2c(n1)-c1c(oc(C(=O)N3CCCC3)c1C)CC2 | 16.9% | 
Cc1ccc(S(=O)(=O)N2CCc3cc(C(=O)Nc4ccc(Cl)cc4C)ccc32)cc1 | 12.7% | 
CCOc1ccc(N2CC(c3nc4ccccc4n3CCOc3ccc(OC)cc3)CC2=O)cc1 (configuration not stated) | 13.9% | 
COc1cc(OC)cc(-c2nc3nc(C)c(CCC(=O)Nc4ccccc4)c(C)n3n2)c1 | 1.76% | 
COc1ccccc1NC(=O)c1cc(C2CC2)nc2c1c(C)nn2-c1ccc(C)cc1 | 0% [at 9.22 µM] | 

Compound | growth rescue (activation) | Potency
COc1cc(OC)c(NC(=O)c2cc(S(=O)(=O)N3CCCC3)cn2C)cc1Cl | 19% | 
CC(C)NC(=O)c1ccc(Sc2ccccc2)c([N+](=O)[O-])c1 | -0.383% | 
COc1ccc2c(c1)c(N1CCCC1=O)c(C(=O)Nc1ccccc1C(F)(F)F)n2C | -6.33% | 
O=[N+]([O-])c1cc(C(F)(F)F)ccc1NN=C1CCCC1 | 20.6% | 
CN(CCOc1ccccc1)C(=O)c1cc(-c2ccco2)nc2ccccc12 |  | 35.5 µM (active)
COc1ccccc1N1CCN(c2ccc(=O)n(CC(=O)NCc3ccc(OC(C)C)cc3)n2)CC1 | -15.5% | 
N/C(Cc1ccc([N+](=O)[O-])cc1)=N\OC(=O)C1CCCCC1 |  | 20 µM (active)
C#Cc1cc(N2CCN(C(=O)c3ccoc3)CC2)n2nc(-c3cccc(Cl)c3)cc2n1 |  | 22.4 µM (active)
CCc1cnc2c(c1SCC(=O)N1CCC(C)CC1)c(=O)n(C)c(=O)n2C | 11.7% | 
Cc1ccccc1CNC(=O)CCc1cn(Cc2ccccc2C)c2ccccc12 | 20.1% | 
CCOc1ccc(CNC(=O)Cn2cc3c(n2)-c2c(oc(C(=O)N4CCCC4)c2C)CC3)cc1 | 29% | 
Cc1ccc(C)c(N2CCN(c3ccc4cc(S(=O)(=O)N5CCC(C)CC5)ccc4n3)CC2)c1 | 5.06% | 
CCCn1c2ccccc2c2cnn(CC(=O)N3CCCC(C(=O)OCC)C3)c(=O)c21 (configuration not stated) | 28% | 
Cc1ccccc1-c1nc(SCC(=O)N(C)c2ccccc2)c2c(=O)n(C)c(=O)n(C)c2n1 | 0% [at 9.22 µM] | 
Cc1ccccc1CNC(=O)c1ccc(NC(=O)N2CCCCc3ccccc32)cc1 | 4.84% | 
Cc1cc2n(n1)C(c1cc(C(C)(C)C)c(O)cc1O)Nc1ccccc1-2 (configuration not stated) | 0% | 
O=C(CSCc1ccc([N+](=O)[O-])cc1)Nc1cccc(C(=O)Nc2ccccc2C(=O)O)c1 | -13.9% | 
CCOC(=O)C1=C(CC)OC(N)=C(C#N)C1c1ccc(F)cc1F (configuration not stated) | -18.5% | 
CCC(=O)Nc1cccc(-c2nc3cc(C)ccc3o2)c1 |  | 14.1 µM (active)
